Sampled rows, rich in hits. Any-hit rate of the full collection: about 1.5%.
ABHD5-PLIN5 inh: ABHD5-PLIN5 protein interaction inhibition; AID 602281; Split G. princeps luciferase complementation, luminescence, 4 h; 360,000 tested, 0.78% active; inhibition, % at 4 µM; Q00G26+Q8WTS1;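 active = inhibition above the mean inhibition across every tested compound plus 3 SD, cut at about 22% in these data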
NTR1 ag: agonists of human neurotensin receptor NTR1; 330,000 tested, 0.17% active; AID 493036; NTR1-U2OS beta-arrestin-GFP spot imaging, agonist mode; activation, % at 20 µM; P30989;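 active = activation at or above 40% of the spot to cytoplasm intensity ratio, with at least 20 cells analyzed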
Beta2AR agonist: human beta-2 adrenergic receptor agonism by FAP; AID 504454; 340,000 tested, 0.43% active; response, % (test concentration not listed); Am2.2-beta2AR cells, FAP receptor internalization, flow cytometry;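 active = response above a set limit, near 3 SD of response in nonfluorescent compounds, cut at about 42% in these data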
Target sequence (P07550 whole entry, looked up): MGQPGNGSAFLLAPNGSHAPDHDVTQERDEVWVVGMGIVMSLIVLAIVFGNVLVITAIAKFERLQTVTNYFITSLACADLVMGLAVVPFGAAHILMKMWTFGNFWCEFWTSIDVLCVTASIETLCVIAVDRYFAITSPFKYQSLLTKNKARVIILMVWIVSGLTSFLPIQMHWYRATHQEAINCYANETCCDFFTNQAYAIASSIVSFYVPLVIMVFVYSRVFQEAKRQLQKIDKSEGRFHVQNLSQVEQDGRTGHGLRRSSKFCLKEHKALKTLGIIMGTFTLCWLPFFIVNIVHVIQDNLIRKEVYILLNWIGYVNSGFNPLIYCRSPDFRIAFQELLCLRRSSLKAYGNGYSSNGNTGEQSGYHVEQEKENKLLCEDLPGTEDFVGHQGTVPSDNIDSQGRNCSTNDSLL
TLR9-MyD88 block: TLR9-MyD88 interaction inhibition; AID 504734; inhibition, % at 4.98 µM; Q9NR96+Q99836; CHO BLA complementation TLR9-MyD88, CCF4 FRET ratio; 340,000 tested, 0.21% active;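 active = inhibition above the mean over all tested compounds plus 3 SD, cut at about 21% in these data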
NOD2 RIPK2 PPI: blocks binding of human NOD2 to RIPK2. O43353. CHO BLA complementation NOD2-RIPK2, CCF4 ratio. inhibition, % at 4.98 µM. 360,000 tested, 0.38% active. AID 624267; in the data active = inhibition above about 21%
TLR4-MyD88 BLA: blocks binding of human TLR4 to MyD88. 200,000 tested, 0.18% active. HeLa CL3-4 TLR4/MyD88 BLA complementation, FRET ratio. AID 861. inhibition, % at 8.4 µM; in the data active = inhibition above about 25%
NTR1 ag conf: NTR1 (human) agonism, confirmed. shares compounds with NTR1 ag. NTR1-U2OS beta-arrestin-GFP translocation imaging. activation, % at 20 µM. 480 tested, 38% active. AID 504550;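 active = mean activation at 20 µM of at least 40%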
A number is an active result; n = inactive; x = not tested or not shown.

SMILES	ABHD5-PLIN5 inh	NTR1 ag	Beta2AR agonist	TLR9-MyD88 block	NOD2 RIPK2 PPI	TLR4-MyD88 BLA	NTR1 ag conf
CS(=O)(=O)c1ccc2nc(NC(=O)c3ccccc3)sc2c1	n	n	n	n	n	x	x
COc1cccc(C(=O)N2CCC2(C)C(=O)NC(C)C)c1 (centres undefined)	n	x	x	x	n	x	x
COc1ccc(N2CCN(c3nc(NCCc4ccc(OC)c(OC)c4)nc(OC)n3)CC2)cc1	n	44	n	n	n	n	n
Cc1cc(Br)c2c(c1)/C(=C/C(=O)c1cccs1)C(=O)N2	n	63	n	n	n	n	41
O=C(CCc1ccc(O)cc1)c1c(O)cc(O)cc1O	n	n	n	n	n	x	x
O=C(Nc1ccc(-c2noc(-c3cccs3)n2)cc1)c1cccnc1	n	47	n	n	n	n	n
CC(=O)c1cccc(NC(=O)C2Cc3c(-c4ccco4)ccnc3O2)c1 (centres undefined)	n	x	x	x	n	x	x
COc1ccc(S(=O)(=O)Oc2ccc3c(c2)O/C(=C\c2cccnc2)C3=O)cc1	n	43	n	n	n	n	n
NS(=O)(=O)c1ccc(N2N=C(c3ccc(Br)cc3)CC2c2ccc(F)cc2)cc1 (centres undefined)	n	42	n	n	n	n	42
CC(C)Cn1c(N)c(C(=O)CSc2cc(Cl)ccc2Cl)c(=O)n(C)c1=O	x	48	x	x	x	n	47
CCOC(=O)Cc1ccc(Nc2nc3cc(-c4sccc4C)sc3c(=O)n2C)cc1	n	x	x	x	n	x	x
COC(=O)c1ccc(CC2(C)C(=O)Nc3ccc(-c4cccc(C(F)(F)F)c4)cc32)o1 (centres undefined)	n	x	x	x	n	x	x
COc1ccc(-c2cc3nc(NCC4CCCCC4)n(C)c(=O)c3s2)cc1OC	n	x	x	x	n	x	x
O=C1CC(N(CCc2ccccc2)C(=S)Nc2ccccc2)C(=O)N1c1ccc(Br)cc1 (centres undefined)	n	60	n	n	n	n	n
COc1ccc(-c2cc(-c3cc(OC)ccc3O)[nH]n2)cc1	n	n	n	n	n	n	x
Cc1cc(C)c2c(c1)/C(=C/C(=O)c1ccc(Br)s1)C(=O)N2	n	58	65	n	n	n	68
S=C(c1ccc(-c2ccc(Cl)c(Cl)c2)o1)N1CCOCC1	n	n	n	n	n	n	x
N#Cc1c(N)nc(SCC(=O)C23CC4CC(CC(C4)C2)C3)c(C#N)c1-c1ccc(Cl)cc1	n	n	n	n	n	n	x
Cc1nc2sccn2c(=O)c1S(=O)(=O)N1CCN(c2ccccc2F)CC1	n	x	x	x	n	x	x
C=CCn1c(SCc2ccc(OC)cc2)nnc1-c1cccnc1	n	n	n	n	n	n	x
CC(C)NC(=O)C1Cc2c(-c3ccccc3Oc3ccccc3)ccnc2O1 (centres undefined)	n	x	x	x	n	x	x
CCc1nc2ccc(C(=O)Nc3ccc4c(c3)OCC(=O)N4)cn2c1N(CC)Cc1cccc(Br)c1	n	x	x	x	n	x	x
C/C(=N\NC(=O)c1ccc(C)cc1C)c1ccc2c(c1)Nc1ccccc1S2	n	43	n	n	n	n	n
CC1CCN(C(=O)C2CCC(CNS(=O)(=O)c3ccc4c(c3)C(C)(C)C(=O)N4C)CC2)CC1 (centres undefined)	n	x	x	x	n	x	x
COc1ccc(O)c(-c2cc(-c3cccc(Br)c3)n[nH]2)c1	n	55	n	n	n	n	n
SMILES	ABHD5-PLIN5 inh	NTR1 ag	Beta2AR agonist	TLR9-MyD88 block	NOD2 RIPK2 PPI	TLR4-MyD88 BLA	NTR1 ag conf
O=c1c2ccccc2c(C=Nc2ccc(O)cc2)c(O)n1Cc1ccccc1	n	n	n	n	n	x	n
Cc1ccc(CN2CC(N3CCCCC3)CS2(=O)=O)cc1 (centres undefined)	n	x	x	x	n	x	x
Cc1cccc(NC(=O)c2nc[nH]c2C(=O)N[C@@H](C)c2ccccc2)c1	n	50	n	n	n	x	n
CSCCC(C(=O)NC1CCCC1)n1c(C2CC2)nc2ccccc21 (centres undefined)	n	x	x	x	n	x	x
COC(=O)C(=Cc1ccc(OCc2ccc([N+](=O)[O-])cc2)c(OC)c1)C(=O)OC	n	45	n	n	n	n	75
Nc1ccccc1C#CC(=O)c1ccccc1	n	71	44	n	n	x	83
CCOc1ccc(C(C(=O)NCC2CCCO2)N(C(=O)c2snc(C(N)=O)c2N)c2ccc(F)cc2)cc1 (centres undefined)	n	44	n	n	n	x	n
CCOc1cc(/C=C2/C(=O)ON=C2C)ccc1OCc1ccc(F)cc1	n	57	n	n	n	n	64
COC(=O)c1ccc(-n2c(C)cc(C(=O)COC(=O)C3=COCCO3)c2C)cc1	n	n	n	n	n	x	x
CCN1CCN(CCCNC(=O)c2ccc(/C=C3/Sc4ccccc4N(Cc4ccccc4F)C3=O)cc2)CC1	n	41	47	n	n	n	n
COc1cc(C(=O)Oc2cccc(Nc3ncnc4ccccc34)c2)cc(OC)c1OC	n	44	n	n	n	n	n
COc1cccc2sc(N(CCN(C)C)C(=O)/C=C/c3cccs3)nc12	n	n	n	n	n	n	x
NC(Cc1ccc(Cl)cc1)c1csc(NC(=O)NCC2CCCCC2)n1 (centres undefined)	n	x	x	x	n	x	x
CC(C)(C)c1ccc(OCCOc2ccc(C(C)(C)C)cc2NC=O)c(NC=O)c1	n	43	n	n	n	x	n
CC(C)=C1CCC(C)CC1=NNC(N)=S (centres undefined)	n	x	n	n	n	x	x
CCOc1cc(/C=C2/C(=O)ON=C2C)ccc1OCc1ccccc1	x	48	x	x	x	n	54
O=C(Cc1ccc(Cl)cc1)NC(=S)Nc1ccccc1N1CCOCC1	n	45	n	n	n	n	n
CSc1nc(N)nc(SCC(=O)C23CC4CC(CC(C4)C2)C3)c1C#N	n	45	n	n	n	n	n
Cc1cc2c3c(c1)C(C)(c1ccccc1)CC(C)(C)N3C(=O)C21C(C#N)=C(N)OC2=C1C(=O)CC(C)(C)C2 (centres undefined)	n	40	n	n	n	n	42
Cc1ccc(OCC(=O)N/N=C\c2cn(Cc3ccccc3)c3ccccc23)cc1C	n	41	n	n	n	n	n
COc1cc(O)c(CC=C(C)C)c(O)c1C(=O)CCc1ccc(O)cc1	n	55	n	n	n	x	n
OCc1cccc(-c2cnc3c(Nc4cccc(OC(F)(F)C(F)F)c4)nccn23)c1	n	x	x	x	n	x	x
O=C1/C(=C/c2cccnc2)Oc2cc(OS(=O)(=O)c3ccccc3)ccc21	n	42	n	n	n	n	n
O=C1Nc2cc(C(=O)NCCCN3CCOCC3)ccc2S/C1=C/c1cccc(Cl)c1	n	44	n	n	n	x	n
O=C(NCc1ccccc1)C1CCC(CNS(=O)(=O)c2cccs2)CC1 (centres undefined)	n	42	n	n	n	x	n

Assay outcomes from PubChem BioAssay.
